This is an account of results in PubChem BioAssay AID743330 (NMMLSC, 2014).

Each structure is given as a SMILES string. The source made the active and inactive calls. How the calls were made is not given here.

The test system of this assay is Rab7. Description: fluorescent GTP concentration effect on GTPase potency – biochemical, four GTPases, bead flow cytometry, mechanism study, profiling panel (AID 743330). The conditions noted are these: bead-based flow cytometry, fluorescent GTP binding to GTPases. Background: A flow cytometer gives signals particle by particle.

Broadly, the EC50 is the concentration that produces a half-maximal response. Consider `CCC1(C)Cc2c(sc(NC(=S)NC(=O)c3ccccc3)c2C(=O)O)CO1` (configuration not stated), for which the EC50 is 7 nM (active).
Take `CC1(C)Cc2c(sc(NC(=S)NC(=O)c3ccc(F)cc3)c2C(=O)O)CO1`: the EC50 was 33 nM (active).
